Data on 35 molecules can be found in PubChem BioAssay AID1053125 (Broad Institute, 2014).

Results with a measured potency or affinity are listed apart. Calls of active or inactive are those of the source.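 Rule for the calls: active = viability loss whose fitted half-maximal concentration is at most twice the top valid tested dose; inconclusive = flat curve with 30 to 70% loss, or poor fit; inactive = the rest.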

The nature of this assay: HepG2 cell cytotoxicity, dose response, cytotoxicity control, ATP luminescence, cherry-pick, set 6 (AID 1053125).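 Note: negative values mean loss of viability signal.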 To be noted: HepG2 viability, ATP luminescence (CellTiter-Glo), 72 h; series mostly up to 26 µM. A general note: In ATP-based viability assays light output follows the ATP content of the culture.
Turning to `CCOC(=O)C(NC(=O)c1ccccc1)(OCC1(CC)COC1)C(F)(F)F` (stereo not given), the result was inactive.

In the case of `Cc1cc2c(C)cc(=O)oc2c2c1NCCC2`, the call was inactive. The result for `CCOc1ccc2nc(NCCCNC(=O)c3cc(OC)c(OC)c(OC)c3)c(C#N)cc2c1` reads “inactive”; that for `O=[N+]([O-])c1cccc(-c2n[nH]c(=S)n2-c2ccc(Br)cc2)c1`, “inactive”. `COc1ccc(CCNC(=O)c2cc(S(=O)(=O)N3CCCCC3)c[nH]2)cc1OC`: the call was inactive.

Turning to `CCCN1CCc2c(sc(NC(=O)C3CCN(S(=O)(=O)c4cccs4)CC3)c2C(N)=O)C1`, the molecule was called inactive.

Regarding `Cc1cccn2c(=O)c3cc(C(=O)NCC4CCCO4)c(=N)n(CC4CCCO4)c3nc12` (stereo not given), the molecule was called inactive. With `COCCCOc1cc(NCc2ccccc2)c2ncn(C(C)C)c2c1` the entry was “inactive”; with `CCc1nc(SCC(=O)c2ccccc2)c2ccccc2n1`, “inactive”.

As to `CCC(Sc1nc(N)c(NC(=O)c2ccc(OC)cc2)c(=O)[nH]1)C(=O)O` (stereo not given), the outcome was inactive.

For `O=C(c1ccc(F)cc1)C1CCN(C(=O)Nc2ccccc2Cl)CC1`, the result was inactive. With `O=C(/C=C/c1ccccc1)C1=C(O)C(=O)N(CCO)C1c1ccc2c(c1)OCO2` (stereo not given) the entry was “inactive”; with `COc1ccccc1OCc1ccc(C(=O)N(C)c2ccccc2)o1`, “inactive”; with `COc1ccc(C2C3=C(CC(C)(C)CC3=O)N(C)C3=C2C(=O)CC(C)(C)C3)cc1`, “inactive”. With `CCCOc1ccc(NC(=O)c2c(-c3ccccc3)noc2C)cc1`, the molecule was classed as inactive. With `N#Cc1ccc(OCC(=O)OCC(=O)N2CCc3ccccc32)cc1` the entry was “inactive”; with `CN(C)C(=O)CSc1nc2ccc(C(=O)c3ccccc3)cc2[nH]1`, “inactive”. With `COC(=O)C1=CN(C)C=C(C(=O)OC)C1c1ccccc1Cl` the entry was “inactive”; with `CCOC(=O)C1CCCN(CCCc2ccccc2)C1` (stereo not given), “inactive”. The result for `Cn1c2ccccc2c(=O)c2ccc(F)cc21` reads “inactive”; that for `Clc1ccccc1C1=CC(c2ccco2)n2ncnc2N1` (stereo not given), “inactive”; that for `Fc1ccc(-c2nc3ccccn3c2NCc2ccc3c(c2)OCO3)cc1`, “inactive”. Take `CCCCn1nc(NC(=O)c2cccs2)c2cc3cc(OC)ccc3nc21`: the outcome was inactive. With `Cc1cccn2c(=O)c(/C=C(\C#N)C(=O)NC3CCS(=O)(=O)C3)c(N3CCC(C(N)=O)CC3)nc12` (stereo not given) the entry was “inactive”. Regarding `COc1cc(C(=O)NCCCNc2nc3c(C)cc(C)cc3cc2C#N)cc(OC)c1OC`, the call was inactive.

Consider `CC(C)CCn1c(CN2CC(C)OC(C)C2)nc2c1c(=O)n(C)c(=O)n2C` (stereo not given), for which the molecule was called inactive. For the molecule `Cc1cccn2c(=O)c3cc(C(=O)NCc4ccco4)c(=N)n(CCc4ccccc4)c3nc12`, the outcome was inactive. The result for `[O-]/[N+](=C/c1ccccc1)c1ccccc1` reads “inactive”; that for `CC1(C)CC(=O)C2=C(C1)OC(N)=C(C#N)[C@@H]2c1ccccc1[N+](=O)[O-]`, “inactive”; that for `CCNc1nc2nc3ccc(C)cn3c(=O)c2cc1C(=O)NCC1CCCO1` (stereo not given), “inactive”. Regarding `Cc1nc2ccccc2c2oc(C(=O)NCCCN3CCC(C)CC3)cc12`, the call was inactive.

Regarding `CC(C)(C)[C@H]1CCC(=O)N([C@H](CSc2ccccc2)Cc2ccccc2)CC1`, the molecule was classed as inactive. The result for `COc1cc(C2C3=C(CC(C)(C)CC3=O)N(C)C3=C2C(=O)CC(C)(C)C3)cc(Br)c1O` reads “inactive”; that for `Cc1nc(CCNC(=O)Cc2ccc(Cl)cc2)cs1`, “inactive”.

For `CSC1=NSC2=NC(=O)/C(=C/c3coc4ccc(O)cc4c3=O)C(=N)N12`, the outcome was inactive.
